# Experimental data taken from PMC7862700, “An all-to-all approach to the identification of sequence-specific readers for epigenetic DNA modifications on cytosine”.
# Columns and labels:
# Assay in all cases: DAPPL (digital affinity profiling via proximity ligation, sequencing); 10 mM Tris-HCl pH 7.5, 50 mM NaCl, 1 mM DTT, 4% glycerol, room temperature, 30 min; GST-TFs on glutathione beads, 16-mer random dsDNA library, 0.1% formaldehyde crosslink after washing; high values mean tight binding
# Settings in all cases: protein: recombinant; tags: N-terminal GST; dsDNA, one strand shown
# [1] = target: T1, FLI1 (Homo sapiens, UniProt Q01543 1-452)
# T1 sequence: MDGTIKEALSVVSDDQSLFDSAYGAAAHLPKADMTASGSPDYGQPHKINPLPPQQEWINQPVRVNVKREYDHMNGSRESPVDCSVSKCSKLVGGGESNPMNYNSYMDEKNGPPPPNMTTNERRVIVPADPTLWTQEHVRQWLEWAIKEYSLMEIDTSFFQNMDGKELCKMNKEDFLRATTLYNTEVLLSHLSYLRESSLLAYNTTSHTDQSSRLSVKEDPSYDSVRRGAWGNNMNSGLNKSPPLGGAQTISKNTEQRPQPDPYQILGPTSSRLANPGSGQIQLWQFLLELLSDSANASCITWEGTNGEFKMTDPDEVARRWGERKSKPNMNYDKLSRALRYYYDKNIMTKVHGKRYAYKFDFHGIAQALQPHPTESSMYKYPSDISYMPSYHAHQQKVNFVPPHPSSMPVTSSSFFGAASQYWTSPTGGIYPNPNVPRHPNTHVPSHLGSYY
# Summary of the method: (§1)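 Pools were built from human transcription factors expressed in yeast as GST fusions, captured on glutathione beads and DNA-barcoded, along with a tag-only sample. Incubation with 200 nmole of a 16-mer random double-stranded DNA library lasted 30 min at room temperature in Tris/NaCl/DTT/glycerol buffer, and was followed by washing, 0.1% formaldehyde crosslinking, proximity ligation, PCR amplification and Illumina NextSeq500 sequencing. Binding signal is the quotient of each hexamer's read frequency for a factor and its frequency for the tag-only sample.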
# [2] = target: T2, ELK1 (Homo sapiens, UniProt P19419 1-428)
# T2 sequence: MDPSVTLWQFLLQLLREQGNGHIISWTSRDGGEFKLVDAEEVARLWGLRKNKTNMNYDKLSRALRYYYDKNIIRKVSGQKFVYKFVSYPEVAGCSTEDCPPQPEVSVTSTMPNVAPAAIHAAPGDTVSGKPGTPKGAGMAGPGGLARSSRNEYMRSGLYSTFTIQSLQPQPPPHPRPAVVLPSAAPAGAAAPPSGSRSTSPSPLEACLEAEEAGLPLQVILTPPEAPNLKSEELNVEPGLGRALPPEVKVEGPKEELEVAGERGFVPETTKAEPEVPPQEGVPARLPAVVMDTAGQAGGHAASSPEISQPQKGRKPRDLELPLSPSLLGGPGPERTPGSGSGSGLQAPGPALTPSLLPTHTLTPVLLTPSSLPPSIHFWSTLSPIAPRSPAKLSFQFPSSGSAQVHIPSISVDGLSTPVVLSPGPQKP
# Summary of the method: as §1
# [3] = target: T3, GABPA (Homo sapiens, UniProt Q06546 1-454)
# T3 sequence: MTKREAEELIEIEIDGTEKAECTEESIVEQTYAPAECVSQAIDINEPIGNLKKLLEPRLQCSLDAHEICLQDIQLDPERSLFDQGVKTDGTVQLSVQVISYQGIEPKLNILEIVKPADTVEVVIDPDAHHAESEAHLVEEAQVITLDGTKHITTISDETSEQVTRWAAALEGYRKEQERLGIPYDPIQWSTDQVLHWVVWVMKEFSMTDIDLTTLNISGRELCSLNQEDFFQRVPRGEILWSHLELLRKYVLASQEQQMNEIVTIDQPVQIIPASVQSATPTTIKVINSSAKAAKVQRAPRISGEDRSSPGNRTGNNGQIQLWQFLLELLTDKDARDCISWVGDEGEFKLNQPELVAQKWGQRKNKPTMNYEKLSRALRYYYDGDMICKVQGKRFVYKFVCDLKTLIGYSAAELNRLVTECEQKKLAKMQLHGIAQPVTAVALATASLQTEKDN
# Summary of the method: as §1
# [4] = target: T4, ERG (Homo sapiens, UniProt P11308 1-479)
# T4 sequence: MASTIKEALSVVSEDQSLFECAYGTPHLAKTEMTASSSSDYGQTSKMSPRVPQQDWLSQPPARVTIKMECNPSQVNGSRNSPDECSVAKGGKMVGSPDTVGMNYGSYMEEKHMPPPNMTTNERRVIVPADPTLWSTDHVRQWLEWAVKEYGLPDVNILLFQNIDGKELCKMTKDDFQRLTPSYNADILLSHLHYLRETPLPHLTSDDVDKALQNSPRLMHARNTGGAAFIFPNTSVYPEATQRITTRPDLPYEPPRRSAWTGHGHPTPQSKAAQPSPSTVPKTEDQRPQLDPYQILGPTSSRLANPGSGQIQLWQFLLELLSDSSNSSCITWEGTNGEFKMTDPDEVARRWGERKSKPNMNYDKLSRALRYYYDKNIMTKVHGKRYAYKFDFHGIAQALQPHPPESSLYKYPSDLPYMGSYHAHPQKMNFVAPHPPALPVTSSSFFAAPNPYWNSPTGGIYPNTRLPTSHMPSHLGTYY
# Summary of the method: as §1
# [5] = target: ELF1 (Homo sapiens, UniProt P32519 1-619)
# Sequence of ELF1 (P32519 whole entry): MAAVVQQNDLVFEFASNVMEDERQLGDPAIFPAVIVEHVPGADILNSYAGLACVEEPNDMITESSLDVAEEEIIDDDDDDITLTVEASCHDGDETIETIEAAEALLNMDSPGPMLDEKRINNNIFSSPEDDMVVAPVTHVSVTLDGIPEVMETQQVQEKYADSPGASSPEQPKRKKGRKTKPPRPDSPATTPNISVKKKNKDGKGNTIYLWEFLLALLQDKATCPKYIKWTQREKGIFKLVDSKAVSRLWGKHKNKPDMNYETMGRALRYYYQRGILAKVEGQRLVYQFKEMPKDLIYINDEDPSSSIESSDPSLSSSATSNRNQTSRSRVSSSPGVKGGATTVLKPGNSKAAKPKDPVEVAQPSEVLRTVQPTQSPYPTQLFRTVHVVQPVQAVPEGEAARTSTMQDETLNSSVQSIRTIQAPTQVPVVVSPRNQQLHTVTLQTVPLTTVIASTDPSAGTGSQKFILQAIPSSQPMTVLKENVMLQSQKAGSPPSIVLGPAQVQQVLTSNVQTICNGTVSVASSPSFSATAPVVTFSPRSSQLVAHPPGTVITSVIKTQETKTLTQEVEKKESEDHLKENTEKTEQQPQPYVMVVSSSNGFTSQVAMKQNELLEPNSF
# Summary of the method: as §1
# [6] = target: T5, EHF (Homo sapiens, UniProt Q9NZC4 1-300)
# T5 sequence: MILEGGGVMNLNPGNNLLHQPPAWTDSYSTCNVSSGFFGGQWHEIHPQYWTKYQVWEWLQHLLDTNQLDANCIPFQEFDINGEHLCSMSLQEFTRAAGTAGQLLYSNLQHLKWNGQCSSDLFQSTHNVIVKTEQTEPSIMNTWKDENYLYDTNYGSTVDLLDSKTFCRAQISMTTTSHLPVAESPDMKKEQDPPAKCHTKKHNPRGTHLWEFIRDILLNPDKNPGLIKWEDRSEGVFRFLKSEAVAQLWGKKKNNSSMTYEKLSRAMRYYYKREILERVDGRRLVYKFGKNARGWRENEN
# Summary of the method: as §1
# [7] = target: SPI1 (Homo sapiens, UniProt P17947 1-270)
# Summary of the method: as §1
# [8] = target: T6, FEV (Homo sapiens, UniProt Q99581 1-238)
# T6 sequence: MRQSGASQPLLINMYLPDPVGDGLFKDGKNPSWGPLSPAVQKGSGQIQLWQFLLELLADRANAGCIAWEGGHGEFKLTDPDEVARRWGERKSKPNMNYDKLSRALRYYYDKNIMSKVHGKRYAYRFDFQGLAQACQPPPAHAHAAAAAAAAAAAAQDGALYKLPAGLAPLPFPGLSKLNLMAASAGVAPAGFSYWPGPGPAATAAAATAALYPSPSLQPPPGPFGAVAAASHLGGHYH
# Summary of the method: as §1
# [9] = target: ETV5 (Homo sapiens, UniProt P41161 1-510)
# Sequence of ETV5 (P41161 whole entry): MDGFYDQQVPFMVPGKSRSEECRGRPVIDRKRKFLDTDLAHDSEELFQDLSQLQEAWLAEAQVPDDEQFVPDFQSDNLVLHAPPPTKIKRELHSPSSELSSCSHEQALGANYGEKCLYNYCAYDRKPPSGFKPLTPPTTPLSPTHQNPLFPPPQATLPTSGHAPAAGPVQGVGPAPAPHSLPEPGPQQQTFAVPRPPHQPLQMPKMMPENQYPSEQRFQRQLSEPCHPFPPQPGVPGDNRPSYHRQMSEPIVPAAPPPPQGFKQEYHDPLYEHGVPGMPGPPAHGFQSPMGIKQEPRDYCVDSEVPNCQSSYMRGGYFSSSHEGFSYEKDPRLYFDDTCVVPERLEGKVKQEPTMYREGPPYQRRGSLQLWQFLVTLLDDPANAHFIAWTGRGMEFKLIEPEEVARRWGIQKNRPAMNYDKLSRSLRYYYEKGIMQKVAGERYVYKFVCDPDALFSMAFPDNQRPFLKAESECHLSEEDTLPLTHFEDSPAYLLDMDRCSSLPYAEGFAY
# Summary of the method: as §1
# [10] = target: ELF4 (Homo sapiens, UniProt Q99607 1-663)
# Sequence of ELF4 (Q99607 whole entry): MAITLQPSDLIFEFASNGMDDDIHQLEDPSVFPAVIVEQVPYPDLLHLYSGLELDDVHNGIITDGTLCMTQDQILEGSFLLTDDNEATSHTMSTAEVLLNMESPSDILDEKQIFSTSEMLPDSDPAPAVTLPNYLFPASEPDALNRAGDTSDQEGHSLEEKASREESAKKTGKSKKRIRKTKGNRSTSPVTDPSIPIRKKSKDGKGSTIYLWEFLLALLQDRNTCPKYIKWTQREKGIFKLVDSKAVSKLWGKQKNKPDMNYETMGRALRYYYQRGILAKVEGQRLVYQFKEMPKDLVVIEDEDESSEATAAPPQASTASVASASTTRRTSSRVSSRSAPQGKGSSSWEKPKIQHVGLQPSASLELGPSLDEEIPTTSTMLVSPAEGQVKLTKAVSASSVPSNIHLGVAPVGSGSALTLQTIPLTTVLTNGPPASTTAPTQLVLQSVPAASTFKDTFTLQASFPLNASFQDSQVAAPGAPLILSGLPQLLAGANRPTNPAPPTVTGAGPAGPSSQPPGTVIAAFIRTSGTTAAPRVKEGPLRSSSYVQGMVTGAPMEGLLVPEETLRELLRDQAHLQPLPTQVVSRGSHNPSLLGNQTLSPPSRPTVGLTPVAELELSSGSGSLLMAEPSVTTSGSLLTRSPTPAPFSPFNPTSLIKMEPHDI
# Summary of the method: as §1
# [11] = target: T7, ELF3 (Homo sapiens, UniProt P78545 1-371)
# T7 sequence: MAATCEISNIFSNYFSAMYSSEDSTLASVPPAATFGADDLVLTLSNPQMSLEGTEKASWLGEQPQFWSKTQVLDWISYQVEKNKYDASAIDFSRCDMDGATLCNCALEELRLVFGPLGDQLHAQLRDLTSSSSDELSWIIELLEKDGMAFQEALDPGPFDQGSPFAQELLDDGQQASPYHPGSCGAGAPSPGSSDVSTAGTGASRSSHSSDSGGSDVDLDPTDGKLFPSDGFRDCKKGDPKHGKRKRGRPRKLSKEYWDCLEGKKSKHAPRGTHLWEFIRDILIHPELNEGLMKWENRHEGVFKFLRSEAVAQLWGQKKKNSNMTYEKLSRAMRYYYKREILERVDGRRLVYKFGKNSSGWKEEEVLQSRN
# Summary of the method: as §1
# [12] = target: ETV1 (Homo sapiens, UniProt P50549 1-477)
# Sequence of ETV1 (P50549 whole entry): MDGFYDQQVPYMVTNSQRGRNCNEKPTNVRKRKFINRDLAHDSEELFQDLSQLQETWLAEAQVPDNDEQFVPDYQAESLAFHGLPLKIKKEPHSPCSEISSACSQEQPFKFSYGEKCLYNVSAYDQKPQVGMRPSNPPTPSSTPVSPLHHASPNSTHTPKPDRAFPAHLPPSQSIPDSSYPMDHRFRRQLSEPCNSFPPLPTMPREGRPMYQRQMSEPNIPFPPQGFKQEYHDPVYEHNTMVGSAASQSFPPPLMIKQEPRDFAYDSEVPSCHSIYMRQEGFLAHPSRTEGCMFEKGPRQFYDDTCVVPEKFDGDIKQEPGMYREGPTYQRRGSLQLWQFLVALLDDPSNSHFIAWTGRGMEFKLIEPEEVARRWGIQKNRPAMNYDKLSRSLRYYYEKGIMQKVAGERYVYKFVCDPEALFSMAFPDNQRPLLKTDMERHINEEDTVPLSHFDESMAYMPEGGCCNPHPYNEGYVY
# Summary of the method: as §1
# [13] = target: T8, ERF (Homo sapiens, UniProt P50548 1-548)
# T8 sequence: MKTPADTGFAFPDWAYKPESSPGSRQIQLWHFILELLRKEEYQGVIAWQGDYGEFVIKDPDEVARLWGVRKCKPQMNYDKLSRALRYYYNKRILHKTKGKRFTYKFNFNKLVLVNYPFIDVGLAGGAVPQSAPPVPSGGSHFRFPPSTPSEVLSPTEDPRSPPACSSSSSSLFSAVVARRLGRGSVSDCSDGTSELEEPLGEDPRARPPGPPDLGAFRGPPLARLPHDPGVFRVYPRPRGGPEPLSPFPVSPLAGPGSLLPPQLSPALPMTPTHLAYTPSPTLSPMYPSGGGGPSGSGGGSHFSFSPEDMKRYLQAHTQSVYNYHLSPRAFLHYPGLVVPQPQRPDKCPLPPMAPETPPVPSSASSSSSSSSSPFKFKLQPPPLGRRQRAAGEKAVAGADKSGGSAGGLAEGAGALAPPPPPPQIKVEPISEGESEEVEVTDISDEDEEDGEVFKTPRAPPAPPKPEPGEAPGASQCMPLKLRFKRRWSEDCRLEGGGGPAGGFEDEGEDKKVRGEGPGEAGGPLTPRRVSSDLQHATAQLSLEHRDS
# Summary of the method: as §1
# [14] = target: T9, ETV3L (Homo sapiens, UniProt Q6ZN32 1-361)
# T9 sequence: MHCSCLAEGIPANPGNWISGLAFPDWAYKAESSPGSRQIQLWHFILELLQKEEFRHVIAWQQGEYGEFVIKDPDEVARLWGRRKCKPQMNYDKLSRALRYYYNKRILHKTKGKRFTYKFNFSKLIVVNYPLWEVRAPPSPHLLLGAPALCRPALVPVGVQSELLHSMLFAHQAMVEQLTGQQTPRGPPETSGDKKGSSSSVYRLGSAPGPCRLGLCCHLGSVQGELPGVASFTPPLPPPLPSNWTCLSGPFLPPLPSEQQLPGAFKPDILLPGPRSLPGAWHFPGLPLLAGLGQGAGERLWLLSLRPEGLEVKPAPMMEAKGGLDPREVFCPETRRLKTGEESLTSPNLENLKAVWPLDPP
# Summary of the method: as §1
# [15] = target: T10, ETS2 (Homo sapiens, UniProt P15036 1-469)
# T10 sequence: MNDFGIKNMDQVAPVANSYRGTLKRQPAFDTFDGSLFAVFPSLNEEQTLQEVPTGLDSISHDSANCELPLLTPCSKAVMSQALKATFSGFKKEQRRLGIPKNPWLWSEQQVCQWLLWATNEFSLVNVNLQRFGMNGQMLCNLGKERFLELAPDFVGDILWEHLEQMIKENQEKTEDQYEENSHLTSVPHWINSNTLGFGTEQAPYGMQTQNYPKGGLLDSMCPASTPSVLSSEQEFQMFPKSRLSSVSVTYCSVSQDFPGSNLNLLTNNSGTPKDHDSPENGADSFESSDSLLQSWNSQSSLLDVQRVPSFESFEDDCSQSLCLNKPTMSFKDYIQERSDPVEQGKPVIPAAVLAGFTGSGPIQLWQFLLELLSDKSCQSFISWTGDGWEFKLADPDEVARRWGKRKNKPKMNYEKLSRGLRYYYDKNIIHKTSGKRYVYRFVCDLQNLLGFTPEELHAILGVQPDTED
# Summary of the method: as §1
# [16] = target: T11, ETV7 (Homo sapiens, UniProt Q9Y603 1-341)
# T11 sequence: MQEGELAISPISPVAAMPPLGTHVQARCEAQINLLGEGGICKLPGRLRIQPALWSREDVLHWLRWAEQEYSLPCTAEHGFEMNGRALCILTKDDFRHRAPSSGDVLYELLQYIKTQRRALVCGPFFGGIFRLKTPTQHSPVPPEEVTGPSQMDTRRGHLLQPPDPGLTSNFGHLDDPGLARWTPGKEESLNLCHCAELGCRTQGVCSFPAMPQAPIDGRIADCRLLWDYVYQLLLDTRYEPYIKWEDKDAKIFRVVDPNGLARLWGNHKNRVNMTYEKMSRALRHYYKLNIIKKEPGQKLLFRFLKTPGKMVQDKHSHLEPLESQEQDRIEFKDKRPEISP
# Summary of the method: as §1
# [17] = target: T12, ETV3 (Homo sapiens, UniProt P41162-2 1-143)
# T12 sequence: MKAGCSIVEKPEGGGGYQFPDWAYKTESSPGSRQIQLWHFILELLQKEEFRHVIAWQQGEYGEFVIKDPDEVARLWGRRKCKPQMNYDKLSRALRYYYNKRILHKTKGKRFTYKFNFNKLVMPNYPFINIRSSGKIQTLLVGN
# Summary of the method: as §1
# [18] = target: ETV6 (Homo sapiens, UniProt P41212 1-452)
# Sequence of ETV6 (P41212 whole entry): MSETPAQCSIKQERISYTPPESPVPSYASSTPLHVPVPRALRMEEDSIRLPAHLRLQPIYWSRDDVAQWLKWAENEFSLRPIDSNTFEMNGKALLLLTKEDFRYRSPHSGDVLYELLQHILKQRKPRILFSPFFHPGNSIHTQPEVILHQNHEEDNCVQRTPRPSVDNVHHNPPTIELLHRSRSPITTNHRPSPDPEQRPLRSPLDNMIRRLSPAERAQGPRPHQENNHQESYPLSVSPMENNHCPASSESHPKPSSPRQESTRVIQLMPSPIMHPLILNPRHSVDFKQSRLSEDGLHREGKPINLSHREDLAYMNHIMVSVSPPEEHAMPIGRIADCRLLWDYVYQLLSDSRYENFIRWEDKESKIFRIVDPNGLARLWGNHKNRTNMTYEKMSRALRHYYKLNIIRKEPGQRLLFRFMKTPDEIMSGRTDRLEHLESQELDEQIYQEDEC
# Summary of the method: as §1
sequence,measurement,setting,value
GTACGC,binding signal,[1],"1.05 fold enrichment (6-mer frequency, TF over GST control)"
same,binding signal,[2],"1.03 fold enrichment (6-mer frequency, TF over GST control)"
same,binding signal,[3],"1.04 fold enrichment (6-mer frequency, TF over GST control)"
same,binding signal,[4],"1.09 fold enrichment (6-mer frequency, TF over GST control)"
same,binding signal,[5],"1.05 fold enrichment (6-mer frequency, TF over GST control)"
same,binding signal,[6],"1.03 fold enrichment (6-mer frequency, TF over GST control)"
same,binding signal,[7],"1.05 fold enrichment (6-mer frequency, TF over GST control)"
same,binding signal,[8],"1.1 fold enrichment (6-mer frequency, TF over GST control)"
same,binding signal,[9],"1.08 fold enrichment (6-mer frequency, TF over GST control)"
same,binding signal,[10],"1.05 fold enrichment (6-mer frequency, TF over GST control)"
same,binding signal,[11],"1.17 fold enrichment (6-mer frequency, TF over GST control)"
same,binding signal,[12],"1.09 fold enrichment (6-mer frequency, TF over GST control)"
same,binding signal,[13],"1.05 fold enrichment (6-mer frequency, TF over GST control)"
same,binding signal,[14],"1.11 fold enrichment (6-mer frequency, TF over GST control)"
same,binding signal,[15],"1.06 fold enrichment (6-mer frequency, TF over GST control)"
same,binding signal,[16],"1.09 fold enrichment (6-mer frequency, TF over GST control)"
same,binding signal,[17],"1.14 fold enrichment (6-mer frequency, TF over GST control)"
same,binding signal,[18],"1.07 fold enrichment (6-mer frequency, TF over GST control)"
